# From PubChem BioAssay (EPA / NIEHS)
# Records with an inconclusive call do not appear. Active and inactive are the calls of the source. The calls were made as follows: active = hit-call score of the fitted dose curve at least 0.9, where 1 is the maximum; inconclusive = response in the unintended direction; inactive = score below 0.9.
# System: not listed separately
# Test: TOX21_p53_BLA_p3_viability: Viability Assessment in the Tox21 HCT-116 p53 Agonism Beta-lactamase Assay, Phase 3 (AID 2283593);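 also: cells exposed to compound for 16 h before reading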
# In short: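 Cellular ATP was quantified by CellTiter-Glo luminescence, read after 30 min at room temperature. Beforehand, HCT116 cells (4000/well) received compound 5 h post-seeding, 217-fold diluted from DMSO, then incubated 16 h at 37C.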
row,SMILES,outcome
1,CC(=O)OCC(=O)[C@H]1CC[C@H]2[C@@H]3CC[C@H]4C[C@H](O)CC[C@]4(C)[C@H]3C(=O)C[C@]12C,inactive
2,COc1cccc(C(=O)CCN[C@@H](C)[C@H](O)c2ccccc2)c1,inactive
3,C[C@]12N[C@H](Cc3ccccc31)c1ccccc12,inactive
4,CN1CCC(O)(c2ccc(F)cc2)C(C(=O)c2ccc(F)cc2)C1 (centres undefined),inactive
5,CC(C)NCC(O)c1ccc([N+](=O)[O-])cc1 (centres undefined),inactive
6,C[N+](C)(C)C,inactive
7,COC(=O)C(C)N(C(=O)c1ccco1)c1c(C)cccc1C (centres undefined),inactive
8,COc1cc(C[C@H](C)N)c(OC)cc1Br,inactive
9,COc1cc(C[C@@H](C)N)c(OC)cc1Br,inactive
10,CCN(CC)C(=O)[C@@H]1C=C2c3cccc4[nH]cc(c34)C[C@H]2N(C)C1,inactive
11,CC(=O)[C@H]1CC[C@H]2[C@@H]3CC[C@H]4C[C@](C)(O)CC[C@]4(C)[C@H]3CC[C@]12C,inactive
12,CCBr,inactive
13,CC[C@H]1[C@@H]2C[C@H]3[C@@H]4N(C)c5ccccc5[C@]45C[C@@H](C2C5O)N3[C@@H]1O (some centres undefined),inactive
14,Cc1nc2ccccc2c(=O)n1-c1ccccc1Cl,inactive
15,CC(=O)OC1(c2ccccc2)CCN(CCc2ccccc2)CC1,inactive
16,COC(=O)[C@H]1[C@@H](OC(=O)c2ccccc2)C[C@@H]2CC[C@H]1N2C,inactive
17,CN1C[C@H](CNC(=O)OCc2ccccc2)C[C@@H]2c3cccc4c3c(cn4C)C[C@H]21,inactive
18,CCC(=O)O[C@](Cc1ccccc1)(c1ccccc1)[C@H](C)CN(C)C,inactive
19,CCN(CC)CCOC(=O)C(O)(c1ccccc1)c1ccccc1,inactive
20,CC(=O)OCC1=C(C(=O)O)N2C(=O)[C@@H](N)[C@H]2SC1,inactive

row,SMILES,outcome
1,C[C@]12CC[C@H]3[C@@H](CCC4=CC(=O)CC[C@@H]43)[C@@H]1CC[C@@H]2O,inactive
2,CCOP(=S)(OCC)Oc1cc(-c2ccccc2)on1,inactive
3,FC(F)OC(F)(F)C(F)Cl (centres undefined),inactive
4,CCOP(=S)(OCC)Oc1cc(C)nc(N(CC)CC)n1,inactive
5,O=C1c2ccccc2C(=O)c2ccccc21,inactive
6,c1ccc(C2CC2)c(OCC2=NCCN2)c1,inactive
7,c1ccccc1,inactive
8,CNCC(O)c1ccc(O)cc1 (centres undefined),inactive
9,O=C(O)CBr,inactive
10,CCCC[P+](CC)(CCCC)CCCC (tested in a mixture with another compound),inactive
11,COC1=CC(=O)O[C@@H](CCc2ccccc2)C1,inactive
12,O=C(Cl)OCc1ccccc1,inactive
13,COc1cc(CC(C)N)c(OC)cc1Br (centres undefined),inactive
14,CC(C)(C)NCC(O)c1cc(Cl)c(N)c(C(F)(F)F)c1 (centres undefined),inactive
15,Cc1nnc2n1-c1ccc(Cl)cc1C(c1ccccc1Cl)=NC2,inactive
16,II,inactive
17,NCc1cccnc1,inactive
18,OC(c1ccccc1)(c1ccccc1)C1CN2CCC1CC2 (centres undefined),inactive
19,ClCC(Br)CBr (centres undefined),inactive
20,Clc1c(Cl)c(Cl)c(Cl)c(Cl)c1Cl,inactive

# Target: Cellular tumor antigen p53 (Homo sapiens) (UniProt P04637)
# Test: TOX21_p53_BLA_p3_ratio: Tox21 HCT-116 p53 Agonism Beta-lactamase Assay, Ratio, Phase 3 (AID 2283596)
# In short: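 Cells were seeded at 4000/well, rested 5 h at 37C, then dosed with DMSO compound solutions (217-fold dilution) for 16 h. CCF4-AM substrate was loaded for 2 h at room temperature, and the 460/530 nm emission ratio was fitted for gain of signal versus DMSO.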
# Sequence of Cellular tumor antigen p53 (Homo sapiens) (P04637 whole entry, looked up): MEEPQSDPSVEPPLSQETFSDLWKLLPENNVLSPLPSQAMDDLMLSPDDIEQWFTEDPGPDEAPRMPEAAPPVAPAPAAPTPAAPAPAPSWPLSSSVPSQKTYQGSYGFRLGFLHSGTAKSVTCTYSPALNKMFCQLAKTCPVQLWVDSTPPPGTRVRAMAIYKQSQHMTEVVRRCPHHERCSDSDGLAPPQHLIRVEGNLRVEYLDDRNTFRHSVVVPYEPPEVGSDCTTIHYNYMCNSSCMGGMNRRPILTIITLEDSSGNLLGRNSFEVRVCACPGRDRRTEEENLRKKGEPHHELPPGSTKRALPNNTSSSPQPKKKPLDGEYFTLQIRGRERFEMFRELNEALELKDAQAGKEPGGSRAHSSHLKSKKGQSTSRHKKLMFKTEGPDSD
row,SMILES,outcome
1,C[C@]12N[C@H](Cc3ccccc31)c1ccccc12,inactive
2,CCBr,inactive
3,FC(F)OC(F)(F)C(F)Cl (centres undefined),inactive
4,c1ccccc1,inactive

# System: not listed separately
# Test: TOX21_p53_BLA_p4_viability: Viability Assessment in the Tox21 HCT-116 p53 Agonism Beta-lactamase Assay, Phase 4 (AID 2283597);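 also: hits lower the luminescence signal meaning cytotoxicity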
# In short: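 Cytotoxicity as reduced cellular ATP (CellTiter-Glo luminescence, 30 min room temperature), measured in the same wells following the CCF4 FRET p53 reading. Human HCT-116 cells received compounds in DMSO (217-fold dilution) for 16 h.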
SMILES,outcome,AC50
CC(=O)OCC(=O)[C@H]1CC[C@H]2[C@@H]3CC[C@H]4C[C@H](O)CC[C@]4(C)[C@H]3C(=O)C[C@]12C,inactive,–
COc1cccc(C(=O)CCN[C@@H](C)[C@H](O)c2ccccc2)c1,inactive,–
CC(C)NCC(O)c1ccc([N+](=O)[O-])cc1 (centres undefined),inactive,–
C[N+](C)(C)C,inactive,–
COC(=O)C(C)N(C(=O)c1ccco1)c1c(C)cccc1C (centres undefined),inactive,–
COc1cc(C[C@@H](C)N)c(OC)cc1Br,inactive,–
CCN(CC)C(=O)[C@@H]1C=C2c3cccc4[nH]cc(c34)C[C@H]2N(C)C1,inactive,–
CC(=O)[C@H]1CC[C@H]2[C@@H]3CC[C@H]4C[C@](C)(O)CC[C@]4(C)[C@H]3CC[C@]12C,inactive,–
CC[C@H]1[C@@H]2C[C@H]3[C@@H]4N(C)c5ccccc5[C@]45C[C@@H](C2C5O)N3[C@@H]1O (some centres undefined),inactive,–
Cc1nc2ccccc2c(=O)n1-c1ccccc1Cl,inactive,–
CC(=O)OC1(c2ccccc2)CCN(CCc2ccccc2)CC1,inactive,–
COC(=O)[C@H]1[C@@H](OC(=O)c2ccccc2)C[C@@H]2CC[C@H]1N2C,inactive,–
CN1C[C@H](CNC(=O)OCc2ccccc2)C[C@@H]2c3cccc4c3c(cn4C)C[C@H]21,–,38.7 µM (active)
CCC(=O)O[C@](Cc1ccccc1)(c1ccccc1)[C@H](C)CN(C)C,inactive,–
C[C@]12CC[C@H]3[C@@H](CCC4=CC(=O)CC[C@@H]43)[C@@H]1CC[C@@H]2O,inactive,–
CCOP(=S)(OCC)Oc1cc(-c2ccccc2)on1,inactive,–
CCOP(=S)(OCC)Oc1cc(C)nc(N(CC)CC)n1,inactive,–
O=C1c2ccccc2C(=O)c2ccccc21,inactive,–
c1ccc(C2CC2)c(OCC2=NCCN2)c1,inactive,–
CNCC(O)c1ccc(O)cc1 (centres undefined),inactive,–
O=C(O)CBr,inactive,–
CCCC[P+](CC)(CCCC)CCCC (tested in a mixture with another compound),inactive,–
COC1=CC(=O)O[C@@H](CCc2ccccc2)C1,inactive,–
COc1cc(CC(C)N)c(OC)cc1Br (centres undefined),inactive,–
CC(C)(C)NCC(O)c1cc(Cl)c(N)c(C(F)(F)F)c1 (centres undefined),inactive,–
Cc1nnc2n1-c1ccc(Cl)cc1C(c1ccccc1Cl)=NC2,inactive,–
II,inactive,–
OC(c1ccccc1)(c1ccccc1)C1CN2CCC1CC2 (centres undefined),inactive,–
ClCC(Br)CBr (centres undefined),inactive,–
Clc1c(Cl)c(Cl)c(Cl)c(Cl)c1Cl,inactive,–
